Reference: PubChem BioAssay (NCATS)
Records with an inconclusive call do not appear. Where a call stands in place of a potency, no number is given. Calls of active or inactive are those of the source. Calls come from the whole dose curve; as a rule, active = well fitted curve in the direction sought with a large enough effect; inconclusive = small, poorly fitted or top-dose-only effect, or another doubt; inactive = no such curve, though single readings can be large; an effect the other way counts as inactive or inconclusive.

What was measured:
[1] = qHTS of pediatric cancer cell lines to identify multiple opportunities for drug repurposing: Confirmatory screen for Rh41 cells (AID 1347123);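 note: 48 h compound exposure; nearly all actives have a fitted effect of over 60% in size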; note: potency is the fitted concentration of half-maximal effect
Outline: (§1)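 Viability after 48 h compound treatment at 37C, 500-1,000 cells/well, read as ATP luminescence with CellTiter-Glo. Primary screens used 11-point (MIPE, 0.78 nM-46 µM) or 8-point (NPC, 0.59 nM-46 µM) final concentrations; follow-up screens used 11-point dilutions.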

[2] = qHTS of pediatric cancer cell lines to identify multiple opportunities for drug repurposing: Confirmatory screen for RD cells (AID 1347124);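 note: cells exposed to compound for 48 h before viability readout; nearly all actives have a fitted effect of over 65% in size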; note: potency is the fitted concentration of half-maximal effect
Outline: as §1

[3] = qHTS of pediatric cancer cell lines to identify multiple opportunities for drug repurposing: Confirmatory screen for Rh18 cells (AID 1347125); note: nearly all actives have a fitted effect of over 55% in size; note: potency is the fitted concentration of half-maximal effect
Outline: as §1

[4] = qHTS of pediatric cancer cell lines to identify multiple opportunities for drug repurposing: Confirmatory screen for Rh30 cells (AID 1347126); note: nearly all actives have a fitted effect of over 55% in size; note: potency is the fitted concentration of half-maximal effect
Outline: as §1

[5] = qHTS of pediatric cancer cell lines to identify multiple opportunities for drug repurposing: Confirmatory screen for SK-N-SH cells (AID 1347129);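 note: cells exposed to compound for 48 h before viability read; nearly all actives have a fitted effect of over 60% in size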; note: potency is the fitted concentration of half-maximal effect
Outline: as §1

[6] = system: Zika virus NS2B-NS3 protease (unlinked complex); experiment: Primary screen GU Rhodamine qHTS for Zika virus inhibitors: Unlinked NS2B-NS3 protease assay (AID 1347159); note: nearly all actives have a fitted effect of over 60% in size
Outline: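 Compounds, tested up to 114 microM, were incubated for 15 minutes with 25 nM unlinked NS2B-NS3 protease at pH 8.0. Cleavage of 1.5 microM Rhodamine110 substrate was then followed by fluorescence for 15 minutes.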

[7] = system: Zika virus NS2B-NS3 protease (linked construct); experiment: Primary screen NINDS Rhodamine qHTS for Zika virus inhibitors (AID 1347160); note: nearly all actives have a fitted effect of over 55% in size
Outline: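 Percent inhibition, normalized to uninhibited and enzyme-free controls, is fitted to a 4-parameter Hill equation. Fluorescence change comes from a 15-min cleavage of 1.5 microM bis-peptide Rhodamine110 substrate by 25 nM linked NS2B-NS3 at room temperature.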

[8] = system: Zika virus NS2B-NS3 protease; experiment: Primary screen GU AMC qHTS for Zika virus inhibitors (AID 1347154); note: nearly all actives have a fitted effect of over 70% in size
Outline: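 Unlinked Zika NS2B hydrophilic domain–NS3 protease complex at 25 nM in 10 mM Tris-HCl pH 8.0, 0.01% Tween 20, with an AMC peptide substrate. Fluorescence change (340/450 nm) over 15 min at room temperature, normalized to controls, fitted to 4-parameter Hill.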

Furin (Homo sapiens) = Furin (Homo sapiens) (UniProt P09958); experiment: Furin counterscreen qHTS for Zika virus inhibitors (AID 1347149);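 note: purified recombinant full-length human furin enzyme at 5 nM; fluorescence gain from furin cutting a BOC-RVRR-AMC peptide substrate over 15 min; top concentration of the series differs between compounds; nearly all actives have a fitted effect of over 70% in size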
Outline: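 Fluorogenic cleavage of BOC-RVRR-AMC (2 microM final, Km ~15 µM) was monitored (ex 340, em 450 nm) at 37C after 15 min RT preincubation of 5 nM furin with compounds in HEPES pH 7.0 buffer with CaCl2 and Triton X-100. Percent inhibition was fitted to a 4-parameter Hill curve.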

[9] = system: Zika virus NS2B-NS3 protease (unlinked); experiment: Optimization of GU AMC qHTS for Zika virus inhibitors: Unlinked NS2B-NS3 protease assay (AID 1347151); note: series mostly up to about 52 µM; nearly all actives have a fitted effect of over 80% in size
Outline: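 In this qHTS, compounds acted on 25 nM unlinked Zika NS2B–NS3 in pH 8.0 Tris/Tween buffer. Cleavage of an AMC peptide ran 15 min at room temperature, to about 20% conversion.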

[10] = system: Zika virus NS2B-NS3 protease (linked); experiment: 384 well plate NINDS AMC confirmatory qHTS for Zika virus inhibitors (AID 1347163); conditions: Recombinant NS2B-NS3 protease, Ac-VKTGKR-AMC fluorescence; note: potency is the fitted concentration of half-maximal effect; nearly all actives have a fitted effect of over 50% in size
Outline: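 Linked protease 5/30/60 nM final; cpds up to 1 mM final, ~15 min preinc. Substrate Ac-VKTGKR-AMC 30 microM final. RT, dark, 25 min; FI ex 355/em 460; normalized to no-enzyme/no-inhibitor ctrls.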

[11] = Vero cells viability qHTS for Zika virus inhibitors (AID 1347167)
Outline: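 Cells seeded at 2.5 x 10^5 cells/mL in DMEM with 4% FBS and attached overnight at 37 degrees C, then exposed to compound for 24 to 48 hours. Viability read as ATP content by CellTiter Glo luminescence.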

Furin (Homo sapiens), sequence (P09958 whole entry, looked up): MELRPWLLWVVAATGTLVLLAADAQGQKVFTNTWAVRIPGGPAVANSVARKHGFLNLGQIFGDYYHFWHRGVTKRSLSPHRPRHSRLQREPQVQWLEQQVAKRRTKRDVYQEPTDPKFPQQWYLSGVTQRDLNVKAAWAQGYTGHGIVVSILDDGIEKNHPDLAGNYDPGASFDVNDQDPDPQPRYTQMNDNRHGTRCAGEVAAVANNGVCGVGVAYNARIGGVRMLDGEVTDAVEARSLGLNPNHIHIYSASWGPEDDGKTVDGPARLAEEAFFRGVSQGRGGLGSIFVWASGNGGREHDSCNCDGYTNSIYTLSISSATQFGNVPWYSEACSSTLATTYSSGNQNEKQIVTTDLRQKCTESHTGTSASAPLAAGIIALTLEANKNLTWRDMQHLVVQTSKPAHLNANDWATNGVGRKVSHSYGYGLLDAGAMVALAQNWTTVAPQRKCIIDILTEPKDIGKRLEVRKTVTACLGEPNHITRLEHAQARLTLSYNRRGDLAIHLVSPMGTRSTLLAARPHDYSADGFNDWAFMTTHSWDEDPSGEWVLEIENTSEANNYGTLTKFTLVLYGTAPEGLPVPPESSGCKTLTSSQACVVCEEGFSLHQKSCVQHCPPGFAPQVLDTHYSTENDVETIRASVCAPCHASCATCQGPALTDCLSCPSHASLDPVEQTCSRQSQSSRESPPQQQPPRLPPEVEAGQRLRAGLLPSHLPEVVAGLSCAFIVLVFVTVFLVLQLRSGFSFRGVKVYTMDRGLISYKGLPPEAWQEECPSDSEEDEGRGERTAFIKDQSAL

In the case of `CC(C)n1nc(-c2ccc3oc(N)nc3c2)c2c(N)ncnc21`, the Potency [1] was 29.3 nM (active), the Potency [2] was 208 nM (active) and the Potency [3] was 1650 nM (active). For the same molecule, the Potency [4] was 293 nM (active), the Potency [5] was 590 nM (active) and the Potency [6] was “inactive”. For the same molecule, the Potency [7] was “inactive”.
In the case of `CC[C@@H]1C=C(C)C[C@H](C)C[C@H](OC)[C@H]2O[C@@](O)(C(=O)C(=O)N3CCCC[C@@H]3C(=O)O[C@H](C(C)=C[C@@H]3CC[C@H](Cl)[C@H](OC)C3)[C@H](C)[C@@H](O)CC1=O)[C@H](C)C[C@H]2OC`, the Potency [1] was 13100 nM (active), the Potency [2] was “inactive” and the Potency [5] was “inactive”. The Potency [8] was “inactive”.
With `CC=C(C)C(=O)O[C@H]1C(C)=C[C@]23C(=O)[C@@H](C=C(CO)[C@@H](O)[C@]12O)[C@H]1[C@@H](C[C@H]3C)C1(C)C` the Potency [1] was 13100 nM (active), the Potency [2] was “inactive” and the Potency [3] was “inactive”. For the same molecule, the Potency [5] was “inactive” and the Potency [8] was “inactive”.
With `Oc1ccc(C2CCN(c3ccnc4ccccc34)CC2)cc1O` the Potency [1] was 5850 nM (active), the Potency [2] was 928 nM (active) and the Potency [3] was “inactive”. The Potency [5] was 20900 nM (active).
For `CO[C@H]1C(=O)[C@]2(C)[C@@H](OC)C[C@H]3OC[C@@]3(OC(C)=O)[C@H]2[C@H](OC(=O)c2ccccc2)[C@]2(O)C[C@H](OC(=O)[C@H](O)[C@@H](NC(=O)OC(C)(C)C)c3ccccc3)C(C)=C1C2(C)C`, the Potency [1] was 16.5 nM (active), the Potency [4] was “inactive” and the Potency [8] was “inactive”.
With `COc1cc2nc(-c3ccc(N4CCN(C)CC4)cc3)nc(NCCN3CCOCC3)c2cc1OC` the Potency [1] was 414 nM (active), the Potency [2] was 208 nM (active) and the Potency [3] was 293 nM (active). The Potency [5] was 4690 nM (active), the Potency [6] was “inactive” and the Potency [7] was “inactive”.
For `CCc1ccc(OCc2ccccc2C(=O)Nc2ccc3nc(C)cc(N)c3c2)cc1`, the Potency [1] was 9270 nM (active), the Potency [2] was 8270 nM (active) and the Potency [3] was 8270 nM (active). The Potency [4] was “inactive”, the Potency [5] was 8330 nM (active) and the Potency [8] was “inactive”.
With `CC(=O)Nc1ccc([C@H](C)C(=O)Nc2ncc(C(C)C)s2)cc1` the Potency [1] was 9270 nM (active), the Potency [2] was 7370 nM (active) and the Potency [4] was 2080 nM (active). For the same molecule, the Potency [5] was 6620 nM (active), the Potency (Furin (Homo sapiens)) was “inactive” and the Potency [9] was “inactive”. The Potency [8] was “inactive”, the Potency [6] was “inactive” and the Potency [7] was “inactive”. For the same molecule, the Potency [10] was 112000 nM (active) and the Potency [11] was “inactive”.
In the case of `O=C(NCc1ccncc1)C12C[C@H]3C[C@@H](C1)CC(c1ccc(Cl)cc1)(C3)C2`, the Potency [1] was 14700 nM (active), the Potency [3] was “inactive” and the Potency [5] was “inactive”. For the same molecule, the Potency [8] was “inactive”.
In the case of `NS(=O)(=O)c1cccc2c1C(=O)c1cccc(O)c1C2=O`, the Potency [1] was 657 nM (active), the Potency [3] was 2330 nM (active) and the Potency [4] was 2930 nM (active). For the same molecule, the Potency [5] was 2090 nM (active) and the Potency [8] was “inactive”.
For `CCCCCCCCCCCC1=C(O)C(=O)C=C(O)C1=O`, the Potency [1] was “inactive”, the Potency [2] was “inactive” and the Potency [3] was “inactive”. The Potency [4] was “inactive” and the Potency [8] was “inactive”.
In the case of `CNC1CCC(N(Cc2cccc(-c3ccncc3)c2)C(=O)c2sc3c(F)ccc(F)c3c2Cl)CC1` (stereo not drawn), the Potency [1] was 10400 nM (active), the Potency [3] was “inactive” and the Potency [4] was 23300 nM (active). For the same molecule, the Potency [5] was “inactive”, the Potency [8] was “inactive” and the Potency [6] was “inactive”. For the same molecule, the Potency [7] was “inactive”.
For `O=C1c2ccccc2-[n+]2ccc3c([nH]c4ccccc43)c21`, the Potency [1] was 2080 nM (active), the Potency [2] was 1650 nM (active) and the Potency [3] was 2330 nM (active). The Potency [4] was 2930 nM (active), the Potency [5] was “inactive” and the Potency [8] was “inactive”.
With `O=C1NC(=O)C(=Cc2ccc3c(c2)OC(F)(F)O3)S1` the Potency [1] was “inactive”, the Potency [2] was “inactive” and the Potency [3] was “inactive”. For the same molecule, the Potency [4] was “inactive”, the Potency [5] was “inactive” and the Potency [8] was “inactive”.
For `O=c1[nH]cnc2c1ncn2[C@H]1CC[C@@H](CO)O1`, the Potency [1] was “inactive”, the Potency [2] was “inactive” and the Potency [4] was “inactive”. The Potency [5] was “inactive”, the Potency [8] was “inactive” and the Potency [6] was “inactive”. For the same molecule, the Potency [7] was “inactive”.
For `CC(=O)Oc1cc2c(s1)CCN(C(C(=O)C1CC1)c1ccccc1F)C2` (stereo not drawn), the Potency [1] was 14700 nM (active), the Potency [3] was “inactive” and the Potency [4] was 2930 nM (active). The Potency [5] was “inactive” and the Potency [8] was “inactive”.
In the case of `CO[C@H]1C[C@@H]2CC[C@@H](C)[C@@](O)(O2)C(=O)C(=O)N2CCCC[C@@H]2C(=O)O[C@H]([C@H](C)C[C@@H]2CC[C@H](OP(C)(C)=O)[C@H](OC)C2)CC(=O)[C@H](C)C=C(C)[C@@H](O)[C@@H](OC)C(=O)[C@H](C)C[C@H](C)C=CC=CC=C1C`, the Potency [1] was 4650 nM (active), the Potency [3] was “inactive” and the Potency [4] was 18500 nM (active). For the same molecule, the Potency [5] was “inactive” and the Potency [8] was “inactive”.
With `CC1(C)O[C@H]2C[C@@H]3[C@H]4CCC5=CC(=O)C=C[C@]5(C)[C@@]4(F)[C@@H](O)C[C@]3(C)[C@]2(C(=O)CO)O1` the Potency [1] was “inactive”, the Potency [2] was “inactive” and the Potency [3] was “inactive”. The Potency [4] was “inactive”, the Potency [5] was “inactive” and the Potency [8] was “inactive”.
In the case of `N[C@@]1(C(=O)O)CS(=O)(=O)[C@H]2[C@H](C(=O)O)[C@H]21`, the Potency [1] was “inactive”, the Potency [2] was “inactive” and the Potency [3] was “inactive”. For the same molecule, the Potency [4] was “inactive”, the Potency [5] was “inactive” and the Potency [8] was “inactive”.
